Most compounds without a hit are left out; they make up all but 8.3% or so of the library.
HCMV antiviral: blocks human cytomegalovirus replication; HFF cells, HCMV-luciferase reporter, 72 h; stronger effect = lower value; activity change, negative = inhibition, % at 57.5 µM; 410,000 tested, 4.5% active; AID 1259415; in the data active means activity change below about -60%; inconclusive means no clear call, values can overlap the other calls; inactive means above about -39%
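Two compound doses tested in HFFs infected with HCMV-luciferase, MOI 1 PFU/cell, 72 h at 37C. Lysate luminescence read with OneGlo; data normalized against buffer-only and 10uM Salinomycin inhibitor controls.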
Giardia FBPA inh: inhibitors of Giardia lamblia fructose-1,6-bisphosphate aldolase; A8B2U2; purified Giardia FBPA; Potency, µM (doses to about 59.6 µM), usual class: inhibitors; 290,000 tested, 0.71% active; further: nearly all actives have a fitted effect of over 55% in size
Target sequence (A8B2U2 whole entry, looked up): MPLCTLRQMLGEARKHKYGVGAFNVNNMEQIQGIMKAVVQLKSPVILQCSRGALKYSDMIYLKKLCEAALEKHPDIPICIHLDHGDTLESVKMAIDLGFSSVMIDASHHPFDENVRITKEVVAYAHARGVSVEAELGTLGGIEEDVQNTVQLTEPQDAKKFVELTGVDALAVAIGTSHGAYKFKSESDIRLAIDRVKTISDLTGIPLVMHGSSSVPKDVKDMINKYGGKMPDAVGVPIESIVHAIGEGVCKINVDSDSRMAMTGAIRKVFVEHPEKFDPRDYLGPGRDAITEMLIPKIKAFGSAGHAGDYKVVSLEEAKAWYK
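40 nM FBPA preincubated 10 min at RT with compound (up to 57.5 uM final), then substrate plus GAPDH/TPI/NAD/arsenate coupling and diaphorase/resazurin added. Fluorescence read after 20 min at RT, 525/598 nm.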
LASV entry inh: inhibitors of Lassa virus binding or cell entry. Lassa virus pseudotype entry inhibition, cell reporter. Potency, µM (highest dose often 37.9 µM), actives largely listed as inhibitors. 300,000 tested, 1.2% active; calls by dose curve; tested in HEK293 cells; further: nearly all actives have a fitted effect of over 50% in size
MARV entry inh: inhibitors of Marburg virus binding or cell entry; Marburg virus pseudotyped entry inhibition, cell reporter; Potency, µM (series often up to 37.8 µM), most hits filed as inhibitors; 300,000 tested, 1.8% active; calls by dose curve; tested in HEK293 cells
HCV inh: HCV inhibition. AID 651820. 340,000 tested, 3.4% active. Potency, µM (titrated, usually from 41.8 µM), actives largely listed as inhibitors. Huh7.5.1 HCVcc-Cre infection, luciferase reporter, 44 h
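Luciferase read-out (15 sec integration) after a 15 min room-temperature substrate step quantifies HCVcc-Cre infection. Cells, 1,000 per well, had compound added 4 h post-plating, then virus at ~0.5 moi, and were cultured 44 h.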
FMDV antiviral: antivirals against foot and mouth disease virus | Potency, µM (doses to about 57.9 µM), usual class: inhibitors | FMDV antiviral cell-based qHTS | 410,000 tested, 1.2% active; calls by dose curve; tested in HEK293T cells; further: read-out not given here; nearly all actives have a fitted effect of over 45% in size
A number is an active result; 0 = inactive; ? = inconclusive; - = no result shown; [ ] = remark or other dose. Unless noted, the call rests on the fitted dose curve; in most records, active means well fitted curve in the direction sought with a large enough effect; inconclusive means small, poorly fitted or top-dose-only effect, or another doubt; inactive means no such curve, though single readings can be large; an effect the other way counts as inactive or inconclusive.

SMILES	HCMV antiviral	Giardia FBPA inh	LASV entry inh	MARV entry inh	HCV inh	FMDV antiviral
COc1cc([C@@H]2C(C#N)=C(N)Oc3cc(C)n(CCc4ccccc4)c(=O)c32)cc2c1OCO2	-	-	-	0	-	-
O=C(CCCCCN1C(=O)CCC1=O)Nc1ccc(Cl)c(C(F)(F)F)c1	-64	0	0	0	0	?
O=C(Nc1ccc(Br)c2cccnc12)c1cccc2ccccc12	0	-	0	0	-	0
COc1ccc(F)cc1-c1cc(NC=O)c2ncc(-c3cc(OC)c(OC)c(OC)c3)n2c1	-76.4	-	-	-	-	31.6µM
FC(F)(F)c1cc(CN2CCCC3(CCNCC3)C2)cc(C(F)(F)F)c1	-	0	-	-	-	0
COc1cc(-c2cnc3c(NC=O)cc(-c4ccccc4Cl)cn23)cc(OC)c1OC	-77.1	-	-	-	-	0
CC/C=C/CC(=O)N[C@@H](c1ccccc1)[C@@H](O)C(=O)O[C@H]1C[C@@]2(O)[C@@H](OC(=O)c3ccccc3)C3[C@](C)(C(=O)[C@H](OC(C)=O)C(=C1C)C2(C)C)[C@@H](O)C[C@H]1OC[C@@]31OC(C)=O (stereo partly drawn)	-91	?	-	-	0	0
CC(=O)N1CCc2c(sc3c2c(=O)n(-c2ccc(C)cc2)c(=O)n3CC(=O)Nc2ccccc2)C1	0	-	-	?	-	0
COc1ccc(-n2c(=O)cnc3cnc(N4CCNCC4)nc32)cc1	-	0	-	-	-	0
Oc1ccc2c3c1OC1c4oc5ccccc5c4C[C@@]4(O)[C@@H](C2)N(CC2CC2)CC[C@]314 (stereo partly drawn)	-61	-	-	-	0	0
CC(CCN1CCCc2nc(C)c(C)cc21)=NOC[C@@H](O)[C@H]1O[C@@H]2OC(C)(C)O[C@H]2[C@@H]1O	-	-	?	0	-	-
NC(=O)CC(NC(=O)c1ccccc1)c1ccc(N2CCN(c3ccccc3)CC2)c([N+](=O)[O-])c1 (stereo not drawn)	-65.5	0	-	-	?	?
N#CC1=C(N)NC(SCC(=O)O)=C(C#N)C12CCCC2	0	0	0	0	0	0
O=C(NCc1ccccc1)[C@@H]1C[C@H]1[C@@H](NP(=O)(c1ccccc1)c1ccccc1)c1ccccc1	0	0	1.84µM	?	0	0
Cc1csc(NC(=O)C2=NN(c3ccccc3)C(=O)CC2)n1	?	0	0	0	0	0
COc1cc(-c2cc(NC=O)c3ncc(-c4ccccc4)n3c2)cc(OC)c1OC	0	-	-	-	-	0
Cc1ccc(Cl)cc1N1CCN(C(=O)C2CCN(Cc3nc(-c4ccc(Cl)cc4)oc3C)CC2)CC1	0	-	?	0	-	?
O=S(=O)(c1ccc(SCc2ccc(Br)cc2)nc1)N1CCCCC1	0	-	0	0	0	?
NC(=O)CC(NC(=O)Cc1ccc(Br)cc1)c1ccc(N2CCN(c3ccccn3)CC2)c([N+](=O)[O-])c1 (stereo not drawn)	0	0	-	-	?	?
CCOC(=O)c1c(NC(=O)CSc2ncccn2)sc2c1CCN(Cc1ccccc1)C2	0	0	?	16.4µM	?	?
Cc1nc(C(=O)NNC(=O)c2ccc(C(F)(F)F)cc2)cs1	-89	?	0	?	?	0
COc1ccc(Sc2ccc(NC(=O)c3ccccc3Cl)cc2C#N)cc1	0	0	?	?	11.2µM	0
C=C(C)CN(CC)c1nc(N)c2c(N)nc3c(c2c1C#N)CC(=O)N3C12CC3CC(CC(C3)C1)C2	-69.4	0	?	2.51µM	3.98µM	?
CC(C)OCCCn1c(=O)c2ccccc2n2c(-c3ccc(F)c(F)c3)nnc12	0	-	0	?	-	0
CO[C@H]1[C@H](NC(=O)c2ccsc2)c2ccccc2C12CCN(Cc1cnn(C)c1C)CC2	-	-	-	-	-	0
SMILES	HCMV antiviral	Giardia FBPA inh	LASV entry inh	MARV entry inh	HCV inh	FMDV antiviral
CCC1CCCCN1CCCNC(=O)C1CCN(Cc2nc(-c3ccc(Cl)cc3)oc2C)CC1 (stereo not drawn)	-	-	-	-	1.41µM	0
CCc1ccc(-c2nc(CN3CCC(C(=O)NCc4ccc(F)cc4)CC3)c(C)o2)cc1	0	0	?	20.6µM	17.8µM	0
COc1ccc(NC(=O)c2ccc(-c3ccc(F)cc3)o2)cc1OC	0	-	-	-	-	?
O=S(=O)(c1ccc(SCCOc2ccccc2Cl)nc1)N1CCCC1	0	-	-	-	13µM	?
CCCN1C(=O)c2ccccc2NC1c1ccc(Cl)c(Cl)c1 (stereo not drawn)	0	0	-	-	?	0
O=C(Nc1ccc(F)cc1F)c1ccc2nc(N3CCOCC3)sc2c1	0	0	-	-	13µM	0
O=C(Nc1ccc(Oc2ccc(Cl)cc2)c(Cl)c1)c1cc(I)cc(I)c1O	?	0	-	-	32µM	?
O=C(Nc1ccccc1Cc1ccccc1)c1ccccc1NS(=O)(=O)c1ccc(Cl)s1	-104	0	?	?	?	?
CC(=O)N1CC(C)Sc2ccc(S(=O)(=O)NCc3ccc(Cl)cc3)cc21 (stereo not drawn)	0	0	-	-	?	0
Cc1cccc(-n2ncc3c2CCCC3NC(=O)CCc2cccnc2)c1C (stereo not drawn)	-63	0	-	-	?	0
COc1cccc(-c2cc(NC=O)c3ncc(-c4ccc(C(C)=O)cc4)n3c2)c1	-64.4	-	-	-	-	0
C=C1CC[C@@]2(O)[C@H]3Cc4ccc(O)c5c4[C@@]2(CCN3CC2CC2)[C@H]1O5	-	0	0	0	?	0
O=C(Nc1nccs1)c1ccc(-c2ccccc2[N+](=O)[O-])o1	0	0	?	?	?	0
CC=COC(=O)N[C@@H](c1cccc(C)c1)[C@]1(C(=O)OCC)CCCC1=O	-	-	-	0	-	-
CCCCCCCn1ccc(O)c(CC(=O)OC)c1=O	0	0	0	0	0	0
CCOC(=O)C1C(c2cccc(Cl)c2Cl)NC(=O)NC1(O)C(F)(F)F (stereo not drawn)	0	0	0	?	0	0
CCCCCn1c(N)c(-c2nc3ccccc3s2)c2c([N+](=O)[O-])nn(CC)c(=O)c21	0	0	0	2.9µM	11µM	0
COc1ccc(-c2nc(CN3CCC(C(=O)NCCCN4CCN(c5ccccc5F)CC4)CC3)c(C)o2)cc1OC	-104.0	-	?	4.47µM	-	0
C/C1=C\CCCCc2cc(O)ccc2OC(=O)CC1	0	-	-	-	-	-
O=C1C=C(N2CCOCC2)c2cccc3cccc1c23	0	-	-	-	-	0
CC(=O)N1CC(C)Sc2ccc(S(=O)(=O)NC(C)c3ccccc3)cc21 (stereo not drawn)	-72	-	-	-	?	0
CCn1c2ccccc2c2cc(NC(=O)c3cc(C)on3)ccc21	0	0	?	?	14µM	0
CCn1cc(C(=O)NC2CCCc3c2cnn3-c2cccc(C)c2C)cn1 (stereo not drawn)	-99	-	-	-	-	-
CCN1CCN(Cc2cccc(Oc3ccc(Cl)cc3)c2)CC1	0	0	?	?	13µM	-
